Where “and” joins values, the source holds several entries; their conditions need not be identical. Identical values can stand only once. Out of some 5,500 compounds screened, about 2,000 (36%) were called active. About 18% were inconclusive and are not listed. Rule as the data show it: active = normalized growth mostly below about 0.91 (no sharp cut-off); inconclusive = no clear call, values can overlap the other calls; inactive = mostly above about 0.92. Some of the results follow.
Test: chemical genetic growth profiling, strain panel (AID 1159580);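 also: tested at 20 µM; growth read once vehicle control cultures reached saturation at 30 °C; 1 = growth at the plate median or of vehicle wells; lower values mean less growth of the strain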
Conditions: S. cerevisiae deletion strains, growth OD

Measured: normalized growth

NC(Cc1ccc(Cl)cc1)C(=O)O (stereo not drawn)
inactive: locus YAL013W, strain DEP1, active compounds read low 1 | locus YAL021C, strain ccr4, active compounds read low 0.989 | locus YAL026C, strain drs2, active compounds read low 1.01 | locus YAL030W, strain snc1, active compounds read low 0.993 | locus YAL040C, strain CLN3, active compounds read low 1 | locus YBL061C, strain skt5, active compounds read low 0.999 | locus YBR009C, strain hhf1, active compounds read low 0.993 | locus YBR021W, strain FUR4, active compounds read low 1.01 | locus YBR023C, strain chs3, active compounds read low 0.991 | locus YBR171W, strain sec66, active compounds read low 1.01 | locus YBR229C, strain ROT2, active compounds read low 0.96 | locus YBR231C, strain swc5, active compounds read low 0.997 | locus YBR279W, strain paf1, active compounds read low 0.988 | locus YCL011C, strain gbp2, active compounds read low 1 | locus YCL016C, strain dcc1, active compounds read low 0.989 | locus YCL029C, strain bik1, active compounds read low 0.994 | locus YCL061C, strain MRC1, active compounds read low 1.01 | locus YCL069W, strain vba3, active compounds read low 1 | locus YCR088W, strain abp1, active compounds read low 0.999 | locus YDL005C, strain med2, active compounds read low 0.989 | locus YDL035C, strain GPR1, active compounds read low 0.999 | locus YDL040C, strain nat1, active compounds read low 0.996 | locus YDL074C, strain BRE1, active compounds read low 0.997 | locus YDL101C, strain DUN1, active compounds read low 0.983 | locus YDL134C, strain PPH21, active compounds read low 0.952 | locus YDL185W, strain tfp1, active compounds read low 0.986 | locus YDL192W, strain arf1, active compounds read low 1 | locus YDR001C, strain nth1, active compounds read low 1.01 | locus YDR069C, strain doa4, active compounds read low 0.988 | locus YDR101C, strain arx1, active compounds read low 1.01 | locus YDR137W, strain rgp1, active compounds read low 0.998 | locus YDR150W, strain NUM1, active compounds read low 0.974 | locus YDR159W, strain sac3, active compounds read low 0.976 | locus YDR162C, strain NBP2, active compounds read low 1.01 | locus YDR195W, strain ref2 0.971 | locus YDR297W, strain sur2, active compounds read low 0.992 | locus YDR318W, strain mcm21, active compounds read low 0.987 | locus YDR334W, strain swr1, active compounds read low 1.02 | locus YDR335W, strain msn5, active compounds read low 1 | locus YDR388W, active compounds read low 0.996 | locus YDR392W, strain spt3, active compounds read low 0.936 | locus YDR502C, strain sam2, active compounds read low 1 | locus YEL003W, strain gim4, active compounds read low 1 | locus YEL037C, strain rad23, active compounds read low 1.02 | locus YEL061C, strain CIN8 (second series), active compounds read low 1.01 | locus YEL061C, strain CIN8, active compounds read low 0.99 | locus YER015W, strain faa2, active compounds read low 1 | locus YER016W, strain bim1, active compounds read low 0.992 | locus YER110C, active compounds read low 0.982 | locus YER111C, strain swi4, active compounds read low 1.01 | locus YER155C, strain BEM2 (second series), active compounds read low 0.975 | locus YER155C, strain BEM2, active compounds read low 1.01 | locus YER167W, strain BCK2, active compounds read low 0.999 | locus YFR010W, strain ubp6, active compounds read low 1.03 | locus YGL078C, strain dbp3, active compounds read low 0.988 | locus YGL086W, strain mad1, active compounds read low 1.01 | locus YGL167C, strain pmr1, active compounds read low 0.997 | locus YGL173C, strain kem1, active compounds read low 1 | locus YGL227W, strain vid30, active compounds read low 0.999 | locus YGL240W, strain doc1, active compounds read low 0.972 | locus YGL248W, strain PDE1, active compounds read low 0.987 | locus YGL253W, strain hxk2, active compounds read low 1.01 | locus YGR078C, strain PAC10, active compounds read low 0.991 and 1 | locus YGR135W, strain pre9, active compounds read low 1 | locus YGR229C, strain SMI1, active compounds read low 0.993 | locus YGR252W, strain gcn5, active compounds read low 0.989 | locus YHR013C, strain ard1, active compounds read low 0.994 | locus YHR027C, strain rpn1, active compounds read low 0.992 | locus YHR030C, strain SLT2, active compounds read low 0.986 and 0.959 | locus YHR079C, strain IRE1 (second series), active compounds read low 0.991 | locus YHR079C, strain IRE1, active compounds read low 0.986 | locus YHR094C, strain hxt1, active compounds read low 0.994 | locus YHR129C, strain ARP1, active compounds read low 0.985 | locus YHR142W, strain chs7, active compounds read low 1.03 | locus YHR200W, strain rpn10, active compounds read low 1 | locus YIL066C, strain RNR3, active compounds read low 0.982 | locus YIL073C, strain SPO22, active compounds read low 1.02 | locus YIL125W, strain kgd1, active compounds read low 0.998 | locus YIR030C, strain dcg1, active compounds read low 1 | locus YJL092W, strain hpr5, active compounds read low 1.01 | locus YJL095W, strain BCK1 (second series), active compounds read low 0.99 | locus YJL095W, strain BCK1, active compounds read low 1.02 and 0.993 | locus YJL115W, strain asf1, active compounds read low 0.994 | locus YJL129C, strain trk1, active compounds read low 1.02 | locus YJL134W, strain LCB3, active compounds read low 0.99 | locus YJL154C, strain vps35, active compounds read low 1.01 | locus YJL164C, strain tpk1, active compounds read low 0.992 | locus YJL166W, strain qcr8, active compounds read low 0.991 | locus YJL168C, strain set2, active compounds read low 0.994 | locus YJL187C, strain SWE1 (second series), active compounds read low 0.975 | locus YJL187C, strain SWE1, active compounds read low 0.993 | locus YJR043C, strain POL32, active compounds read low 1.01 | locus YJR066W, strain TOR1, active compounds read low 0.902

— PubChem BioAssay AID1159580 (chemical genetic matrix, 2015)
